Reference: the supplement of paper PMC11732987, “Enantioselective OTUD7B fragment discovery through chemoproteomics screening and high-throughput optimisation” (Communications Chemistry, 2025)

Columns and labels:
Experiment in all cases: log2 ratio of Biotin-Ahx-Ub-VS probe labelling (fragment/DMSO); higher = less target engagement (more negative = stronger competition), active = hit call of the paper (q ≤ 0.05, log2 ratio ≤ -1)
Conditions in all cases: compound concentration: 200 uM; treatment time: 3 h
USP42 = biological target: T1, USP42 (UniProt Q9H9J4)
T1 sequence (whole entry): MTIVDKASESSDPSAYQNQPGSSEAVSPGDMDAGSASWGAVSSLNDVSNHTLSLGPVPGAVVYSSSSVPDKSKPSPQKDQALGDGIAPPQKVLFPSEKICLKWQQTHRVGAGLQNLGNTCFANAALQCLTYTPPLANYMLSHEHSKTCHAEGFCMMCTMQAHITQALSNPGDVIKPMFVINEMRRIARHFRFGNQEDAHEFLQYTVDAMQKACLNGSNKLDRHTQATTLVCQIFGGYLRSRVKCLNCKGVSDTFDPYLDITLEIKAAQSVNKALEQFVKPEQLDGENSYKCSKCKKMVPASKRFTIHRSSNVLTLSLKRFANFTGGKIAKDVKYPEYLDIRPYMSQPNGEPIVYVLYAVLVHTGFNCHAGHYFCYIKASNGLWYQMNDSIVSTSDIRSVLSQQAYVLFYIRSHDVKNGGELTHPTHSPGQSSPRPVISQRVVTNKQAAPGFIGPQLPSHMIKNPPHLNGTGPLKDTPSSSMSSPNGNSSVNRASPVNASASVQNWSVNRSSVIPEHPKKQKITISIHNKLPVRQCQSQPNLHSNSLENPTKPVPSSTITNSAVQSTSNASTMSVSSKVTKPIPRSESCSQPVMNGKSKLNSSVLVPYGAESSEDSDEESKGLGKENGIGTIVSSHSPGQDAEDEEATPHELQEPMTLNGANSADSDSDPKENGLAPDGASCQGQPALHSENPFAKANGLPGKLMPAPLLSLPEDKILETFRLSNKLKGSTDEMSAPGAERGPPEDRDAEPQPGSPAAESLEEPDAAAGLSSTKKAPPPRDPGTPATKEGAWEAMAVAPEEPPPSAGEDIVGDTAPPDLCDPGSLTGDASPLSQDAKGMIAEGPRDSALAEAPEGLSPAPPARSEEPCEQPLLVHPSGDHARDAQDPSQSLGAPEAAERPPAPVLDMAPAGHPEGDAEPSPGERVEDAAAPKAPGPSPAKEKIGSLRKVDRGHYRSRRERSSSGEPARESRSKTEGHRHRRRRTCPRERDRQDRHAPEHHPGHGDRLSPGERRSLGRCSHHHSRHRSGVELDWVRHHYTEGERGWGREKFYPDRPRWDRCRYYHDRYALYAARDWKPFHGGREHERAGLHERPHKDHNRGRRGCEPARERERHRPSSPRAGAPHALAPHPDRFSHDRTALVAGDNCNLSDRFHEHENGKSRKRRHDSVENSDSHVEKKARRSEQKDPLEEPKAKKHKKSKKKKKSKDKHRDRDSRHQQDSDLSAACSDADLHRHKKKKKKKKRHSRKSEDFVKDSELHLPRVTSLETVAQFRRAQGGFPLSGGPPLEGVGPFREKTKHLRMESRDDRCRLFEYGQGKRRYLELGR
Method in brief: (§1)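 Labelled DUBs were enriched with NeutrAvidin, digested with LysC and trypsin, and run by diaPASEF LC-MS/MS. The labelling used Biotin-Ahx-Ub-VS at 0.5 µM final for 1 h on HEK293T lysate (495 µg per sample) previously treated in triplicate with fragment at 200 µM or vehicle for 3 h. Values are average log2 fragment/vehicle ratios by unpaired t-test on global-median-normalised Spectronaut quantities of proteins with ≥2 unique peptides.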

USP46 = USP46 (UniProt P62068)
USP46, sequence (P62068 whole entry): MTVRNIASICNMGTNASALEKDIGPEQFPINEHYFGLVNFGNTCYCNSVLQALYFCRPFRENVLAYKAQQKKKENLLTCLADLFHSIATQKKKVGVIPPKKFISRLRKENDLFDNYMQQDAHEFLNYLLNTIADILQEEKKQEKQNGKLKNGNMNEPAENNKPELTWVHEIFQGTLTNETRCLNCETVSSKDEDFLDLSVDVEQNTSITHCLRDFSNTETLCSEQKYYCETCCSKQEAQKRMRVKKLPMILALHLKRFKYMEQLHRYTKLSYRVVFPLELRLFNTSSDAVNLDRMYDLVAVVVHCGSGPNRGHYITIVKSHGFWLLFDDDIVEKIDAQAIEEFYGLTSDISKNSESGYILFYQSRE
Method in brief: as §1

USP47 = biological target: T2, USP47 (UniProt Q96K76)
T2 sequence (whole entry): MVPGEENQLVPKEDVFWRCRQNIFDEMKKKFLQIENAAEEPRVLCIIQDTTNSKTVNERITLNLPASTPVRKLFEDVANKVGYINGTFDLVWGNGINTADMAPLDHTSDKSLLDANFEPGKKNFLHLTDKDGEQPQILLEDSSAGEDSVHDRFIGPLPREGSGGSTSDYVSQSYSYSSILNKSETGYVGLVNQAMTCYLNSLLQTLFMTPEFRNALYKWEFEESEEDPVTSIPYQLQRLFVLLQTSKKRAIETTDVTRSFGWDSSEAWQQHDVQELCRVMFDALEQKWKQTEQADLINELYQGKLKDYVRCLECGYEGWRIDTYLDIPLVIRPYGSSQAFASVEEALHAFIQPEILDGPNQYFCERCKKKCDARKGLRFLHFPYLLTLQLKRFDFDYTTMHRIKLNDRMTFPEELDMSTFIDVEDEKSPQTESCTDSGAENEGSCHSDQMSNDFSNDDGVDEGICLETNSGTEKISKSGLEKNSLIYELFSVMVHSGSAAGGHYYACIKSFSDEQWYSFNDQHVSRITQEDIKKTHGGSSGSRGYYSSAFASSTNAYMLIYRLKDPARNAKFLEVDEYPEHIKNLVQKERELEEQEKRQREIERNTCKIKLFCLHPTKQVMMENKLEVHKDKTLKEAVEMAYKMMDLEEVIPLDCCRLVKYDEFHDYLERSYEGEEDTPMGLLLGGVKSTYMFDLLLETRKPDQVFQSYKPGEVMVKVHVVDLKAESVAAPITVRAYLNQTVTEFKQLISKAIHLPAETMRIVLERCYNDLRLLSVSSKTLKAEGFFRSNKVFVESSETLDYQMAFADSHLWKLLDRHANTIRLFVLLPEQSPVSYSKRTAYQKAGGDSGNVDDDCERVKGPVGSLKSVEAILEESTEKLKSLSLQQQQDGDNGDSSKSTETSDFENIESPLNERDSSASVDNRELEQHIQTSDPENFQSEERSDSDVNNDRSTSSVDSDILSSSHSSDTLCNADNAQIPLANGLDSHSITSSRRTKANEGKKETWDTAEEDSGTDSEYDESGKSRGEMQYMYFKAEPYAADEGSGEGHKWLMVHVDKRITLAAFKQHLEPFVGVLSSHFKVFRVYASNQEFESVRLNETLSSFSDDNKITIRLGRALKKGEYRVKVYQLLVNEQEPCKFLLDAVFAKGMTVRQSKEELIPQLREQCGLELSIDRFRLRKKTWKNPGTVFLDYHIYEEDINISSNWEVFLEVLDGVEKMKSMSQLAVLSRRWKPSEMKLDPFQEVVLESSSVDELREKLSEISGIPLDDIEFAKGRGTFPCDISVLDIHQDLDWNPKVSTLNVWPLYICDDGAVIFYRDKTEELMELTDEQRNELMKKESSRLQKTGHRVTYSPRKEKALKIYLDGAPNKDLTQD
Method in brief: as §1

USP48 = biological target: T3, USP48 (UniProt Q86UV5)
T3 sequence (whole entry): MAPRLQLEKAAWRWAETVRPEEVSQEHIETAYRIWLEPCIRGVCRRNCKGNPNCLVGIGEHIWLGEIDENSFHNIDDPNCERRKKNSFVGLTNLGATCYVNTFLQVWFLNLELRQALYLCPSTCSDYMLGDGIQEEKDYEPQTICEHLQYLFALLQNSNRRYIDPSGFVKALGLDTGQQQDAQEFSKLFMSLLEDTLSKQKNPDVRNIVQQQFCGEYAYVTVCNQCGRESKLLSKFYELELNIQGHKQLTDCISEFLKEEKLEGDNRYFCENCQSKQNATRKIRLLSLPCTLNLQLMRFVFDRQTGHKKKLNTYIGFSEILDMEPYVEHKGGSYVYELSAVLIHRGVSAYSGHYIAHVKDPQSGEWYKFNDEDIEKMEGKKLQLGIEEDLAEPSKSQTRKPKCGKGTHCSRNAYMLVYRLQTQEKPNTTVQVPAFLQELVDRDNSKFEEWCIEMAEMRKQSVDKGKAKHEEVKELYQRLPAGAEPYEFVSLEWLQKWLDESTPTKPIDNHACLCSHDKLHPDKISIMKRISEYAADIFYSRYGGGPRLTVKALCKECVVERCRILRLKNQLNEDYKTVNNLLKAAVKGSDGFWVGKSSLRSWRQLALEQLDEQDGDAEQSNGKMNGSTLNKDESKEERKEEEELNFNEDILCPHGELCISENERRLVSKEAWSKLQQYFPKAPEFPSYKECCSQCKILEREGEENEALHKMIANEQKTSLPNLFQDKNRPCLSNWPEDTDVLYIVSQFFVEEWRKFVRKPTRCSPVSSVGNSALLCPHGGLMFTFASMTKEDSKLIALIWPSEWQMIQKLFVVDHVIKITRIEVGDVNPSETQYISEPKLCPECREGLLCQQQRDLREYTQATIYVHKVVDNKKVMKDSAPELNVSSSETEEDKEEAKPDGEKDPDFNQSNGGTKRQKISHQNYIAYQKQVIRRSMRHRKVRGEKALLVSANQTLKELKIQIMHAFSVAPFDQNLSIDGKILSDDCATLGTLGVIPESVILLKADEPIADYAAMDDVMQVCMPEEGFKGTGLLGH
Method in brief: as §1

USP5 = biological target: T4, USP5 (UniProt P45974)
T4 sequence (whole entry): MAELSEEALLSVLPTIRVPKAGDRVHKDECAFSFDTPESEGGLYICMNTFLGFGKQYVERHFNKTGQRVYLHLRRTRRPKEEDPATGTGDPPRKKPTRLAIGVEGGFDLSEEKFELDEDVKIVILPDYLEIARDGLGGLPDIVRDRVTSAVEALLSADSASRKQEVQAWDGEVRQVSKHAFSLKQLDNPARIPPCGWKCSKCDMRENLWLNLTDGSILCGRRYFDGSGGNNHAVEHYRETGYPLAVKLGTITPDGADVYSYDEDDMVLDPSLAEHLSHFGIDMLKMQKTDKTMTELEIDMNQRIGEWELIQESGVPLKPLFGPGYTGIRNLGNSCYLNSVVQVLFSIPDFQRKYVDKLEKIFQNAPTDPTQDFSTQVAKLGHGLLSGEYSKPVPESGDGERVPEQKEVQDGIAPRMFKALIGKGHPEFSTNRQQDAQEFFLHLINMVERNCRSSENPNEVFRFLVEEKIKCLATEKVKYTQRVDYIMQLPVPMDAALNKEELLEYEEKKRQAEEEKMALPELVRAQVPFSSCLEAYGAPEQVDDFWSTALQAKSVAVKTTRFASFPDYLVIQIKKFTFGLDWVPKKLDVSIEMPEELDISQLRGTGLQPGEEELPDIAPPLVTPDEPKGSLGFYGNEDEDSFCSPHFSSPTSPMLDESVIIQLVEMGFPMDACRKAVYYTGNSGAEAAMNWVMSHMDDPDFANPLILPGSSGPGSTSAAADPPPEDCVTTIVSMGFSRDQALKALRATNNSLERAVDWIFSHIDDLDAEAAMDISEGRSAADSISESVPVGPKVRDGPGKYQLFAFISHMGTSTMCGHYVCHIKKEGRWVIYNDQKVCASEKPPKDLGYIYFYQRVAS
Method in brief: as §1

USP54 = USP54 (UniProt Q70EL1)
USP54, sequence (Q70EL1 whole entry): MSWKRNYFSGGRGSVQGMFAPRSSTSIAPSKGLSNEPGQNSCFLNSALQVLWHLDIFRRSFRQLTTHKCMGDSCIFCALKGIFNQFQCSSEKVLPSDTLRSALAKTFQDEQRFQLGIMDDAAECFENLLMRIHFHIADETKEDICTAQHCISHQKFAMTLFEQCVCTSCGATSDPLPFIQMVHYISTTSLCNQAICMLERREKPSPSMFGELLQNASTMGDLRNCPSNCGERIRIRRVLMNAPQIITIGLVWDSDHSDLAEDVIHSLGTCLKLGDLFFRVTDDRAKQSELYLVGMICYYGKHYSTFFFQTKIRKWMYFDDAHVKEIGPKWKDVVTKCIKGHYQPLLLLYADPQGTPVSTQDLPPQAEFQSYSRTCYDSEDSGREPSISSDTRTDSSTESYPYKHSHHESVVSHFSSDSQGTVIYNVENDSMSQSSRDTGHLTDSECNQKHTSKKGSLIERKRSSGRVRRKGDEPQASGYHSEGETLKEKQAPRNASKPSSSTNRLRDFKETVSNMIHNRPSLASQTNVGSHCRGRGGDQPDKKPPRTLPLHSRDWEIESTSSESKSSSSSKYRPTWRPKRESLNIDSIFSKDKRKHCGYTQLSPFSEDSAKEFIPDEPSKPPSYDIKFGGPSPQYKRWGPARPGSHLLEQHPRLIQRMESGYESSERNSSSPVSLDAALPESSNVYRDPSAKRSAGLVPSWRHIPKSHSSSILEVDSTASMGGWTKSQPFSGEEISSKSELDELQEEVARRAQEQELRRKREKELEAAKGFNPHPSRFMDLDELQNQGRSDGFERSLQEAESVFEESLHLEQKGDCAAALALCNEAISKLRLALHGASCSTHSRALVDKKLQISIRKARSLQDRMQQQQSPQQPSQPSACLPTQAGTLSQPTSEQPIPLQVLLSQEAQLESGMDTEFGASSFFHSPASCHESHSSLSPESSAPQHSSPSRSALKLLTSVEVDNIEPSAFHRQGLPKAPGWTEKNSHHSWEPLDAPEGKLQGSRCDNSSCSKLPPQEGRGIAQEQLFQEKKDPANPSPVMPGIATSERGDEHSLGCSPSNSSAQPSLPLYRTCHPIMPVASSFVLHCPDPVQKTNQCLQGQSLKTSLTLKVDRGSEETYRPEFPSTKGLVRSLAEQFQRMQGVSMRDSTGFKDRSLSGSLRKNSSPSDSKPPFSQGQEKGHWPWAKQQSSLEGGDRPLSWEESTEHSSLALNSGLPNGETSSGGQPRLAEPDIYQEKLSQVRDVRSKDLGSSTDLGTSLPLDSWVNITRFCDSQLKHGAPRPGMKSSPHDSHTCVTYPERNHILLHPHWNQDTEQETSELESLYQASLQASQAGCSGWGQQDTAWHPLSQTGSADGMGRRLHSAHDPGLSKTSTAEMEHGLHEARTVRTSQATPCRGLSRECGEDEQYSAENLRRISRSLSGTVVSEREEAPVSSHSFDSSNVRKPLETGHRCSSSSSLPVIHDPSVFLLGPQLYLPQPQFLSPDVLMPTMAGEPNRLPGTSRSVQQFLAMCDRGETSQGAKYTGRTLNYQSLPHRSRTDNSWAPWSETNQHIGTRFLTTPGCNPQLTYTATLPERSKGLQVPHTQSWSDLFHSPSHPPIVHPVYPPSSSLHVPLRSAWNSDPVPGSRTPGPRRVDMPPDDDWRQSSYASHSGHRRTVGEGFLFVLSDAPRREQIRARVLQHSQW
Method in brief: as §1

USP7 = USP7 (UniProt Q93009)
USP7, sequence (Q93009 whole entry, looked up): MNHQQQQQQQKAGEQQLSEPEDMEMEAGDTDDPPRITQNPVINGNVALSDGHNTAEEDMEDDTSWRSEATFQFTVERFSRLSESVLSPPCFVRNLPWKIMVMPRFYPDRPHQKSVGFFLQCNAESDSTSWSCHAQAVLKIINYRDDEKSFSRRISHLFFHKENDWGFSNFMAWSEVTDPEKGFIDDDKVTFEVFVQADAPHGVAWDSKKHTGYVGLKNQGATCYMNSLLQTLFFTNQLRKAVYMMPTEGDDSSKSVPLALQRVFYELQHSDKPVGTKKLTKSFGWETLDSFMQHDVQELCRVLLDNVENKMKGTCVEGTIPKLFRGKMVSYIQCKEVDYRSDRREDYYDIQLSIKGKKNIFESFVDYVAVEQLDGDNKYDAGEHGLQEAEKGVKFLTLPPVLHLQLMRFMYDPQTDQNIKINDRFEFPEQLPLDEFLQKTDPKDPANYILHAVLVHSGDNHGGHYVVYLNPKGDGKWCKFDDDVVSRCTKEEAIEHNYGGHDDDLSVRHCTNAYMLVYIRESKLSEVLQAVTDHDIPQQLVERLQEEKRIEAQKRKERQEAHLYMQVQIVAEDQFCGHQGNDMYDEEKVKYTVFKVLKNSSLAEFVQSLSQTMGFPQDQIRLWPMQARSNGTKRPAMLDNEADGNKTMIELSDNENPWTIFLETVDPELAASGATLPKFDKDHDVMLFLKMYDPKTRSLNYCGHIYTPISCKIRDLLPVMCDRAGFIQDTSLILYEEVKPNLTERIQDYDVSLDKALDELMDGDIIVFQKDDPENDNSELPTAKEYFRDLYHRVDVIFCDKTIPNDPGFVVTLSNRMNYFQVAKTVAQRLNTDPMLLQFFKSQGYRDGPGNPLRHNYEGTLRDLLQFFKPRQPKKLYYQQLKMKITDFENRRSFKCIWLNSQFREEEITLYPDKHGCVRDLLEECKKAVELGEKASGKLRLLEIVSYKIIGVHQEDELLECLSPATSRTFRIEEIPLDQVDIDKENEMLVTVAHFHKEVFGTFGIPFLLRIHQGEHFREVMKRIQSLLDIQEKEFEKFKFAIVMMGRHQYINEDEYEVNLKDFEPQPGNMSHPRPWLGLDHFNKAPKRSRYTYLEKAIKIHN
Method in brief: as §1

USP8 = biological target: T5, USP8 (UniProt P40818)
T5 sequence (whole entry): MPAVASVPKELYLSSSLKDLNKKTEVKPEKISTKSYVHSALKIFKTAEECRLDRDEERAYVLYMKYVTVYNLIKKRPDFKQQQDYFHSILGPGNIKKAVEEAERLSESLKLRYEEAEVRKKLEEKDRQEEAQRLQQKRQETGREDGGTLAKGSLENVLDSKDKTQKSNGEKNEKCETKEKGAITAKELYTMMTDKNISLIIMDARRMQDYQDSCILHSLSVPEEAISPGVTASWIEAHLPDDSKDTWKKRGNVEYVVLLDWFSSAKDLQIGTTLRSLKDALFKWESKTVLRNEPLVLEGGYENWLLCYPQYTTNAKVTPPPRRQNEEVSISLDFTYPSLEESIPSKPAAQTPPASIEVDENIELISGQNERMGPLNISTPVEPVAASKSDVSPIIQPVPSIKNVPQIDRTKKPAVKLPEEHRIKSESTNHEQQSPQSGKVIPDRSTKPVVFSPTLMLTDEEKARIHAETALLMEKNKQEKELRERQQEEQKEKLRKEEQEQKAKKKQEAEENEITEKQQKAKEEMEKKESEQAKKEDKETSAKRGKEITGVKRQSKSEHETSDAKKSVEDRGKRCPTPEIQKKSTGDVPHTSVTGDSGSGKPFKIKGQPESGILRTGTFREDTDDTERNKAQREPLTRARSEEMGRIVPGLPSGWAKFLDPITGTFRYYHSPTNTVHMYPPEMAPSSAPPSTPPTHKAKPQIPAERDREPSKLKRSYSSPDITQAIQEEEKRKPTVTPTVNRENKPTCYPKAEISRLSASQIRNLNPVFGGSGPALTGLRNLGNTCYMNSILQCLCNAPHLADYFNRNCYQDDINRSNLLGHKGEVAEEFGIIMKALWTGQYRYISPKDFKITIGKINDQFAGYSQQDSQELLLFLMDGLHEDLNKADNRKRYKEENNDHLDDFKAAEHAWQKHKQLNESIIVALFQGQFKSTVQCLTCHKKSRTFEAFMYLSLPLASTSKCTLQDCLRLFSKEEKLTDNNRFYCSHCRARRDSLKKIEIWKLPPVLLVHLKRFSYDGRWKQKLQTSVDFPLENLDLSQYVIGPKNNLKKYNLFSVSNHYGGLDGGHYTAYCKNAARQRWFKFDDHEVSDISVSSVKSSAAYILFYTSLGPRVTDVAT
Method in brief: as §1

USP9X = USP9X (UniProt Q93008)
Method in brief: as §1

UniProt O00487 = biological target: UniProt O00487
UniProt O00487, sequence (O00487 whole entry): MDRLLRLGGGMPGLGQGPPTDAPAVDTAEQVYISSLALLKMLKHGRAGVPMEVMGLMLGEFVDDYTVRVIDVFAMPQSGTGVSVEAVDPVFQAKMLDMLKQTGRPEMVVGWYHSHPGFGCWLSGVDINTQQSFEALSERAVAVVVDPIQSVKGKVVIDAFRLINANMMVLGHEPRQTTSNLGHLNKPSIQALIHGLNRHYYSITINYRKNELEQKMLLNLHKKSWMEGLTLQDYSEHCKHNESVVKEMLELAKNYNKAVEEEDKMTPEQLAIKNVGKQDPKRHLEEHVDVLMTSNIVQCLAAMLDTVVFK
Method in brief: as §1

Measured: log2 ratio of Biotin-Ahx-Ub-VS probe labelling

O=C(CCl)NC1CCOc2ccccc21 (stereo not given)
inactive: USP42 0.184 | USP46 -0.506 | USP47 -0.268 | USP48 -0.603 | USP5 -0.575 | USP54 0.931 | USP7 -0.739 | USP8 -0.69 | USP9X -0.868 | UniProt O00487 0.0141
